# Legend:
# Assay in all cases: yeast three-hybrid, YBZ-1, SC-Leu-His + 0.5 mM 3-AT, 4 days
# Conditions in all cases: tags: N-Gal4 AD-HA kept; label: inside an RPR1-promoter hybrid RNA with tandem MS2 sites; ssRNA
# [1] = target: PUM1 PUF domain R7-KWK (Homo sapiens, UniProt Q14671 828-1176, S1079K;N1080W;E1083K)
# Summary of the method: (§1)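 Pumilio-1 PUF domain libraries, randomized (NNK) at the three base-contacting residues of each repeat, were co-expressed with matching RNA elements from a centromeric plasmid in strain YBZ-1 (LexA–MS2 coat fusion, HIS3 reporter). Transformants were plated on SC-Leu (input) and SC-Leu-His + 0.5 mM 3-AT (selection) for four days, and repeat regions were PCR-amplified and Illumina-sequenced. The interaction score is the log2 change in variant frequency from input to selection, with pseudocount 1 where absent.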
# [2] = target: PUM1 PUF domain R5-RNG (Homo sapiens, UniProt Q14671 828-1176, C1007R;R1008N;Q1011G)
# Summary of the method: as §1
# [3] = target: PUM1 PUF domain R3-RSW (Homo sapiens, UniProt Q14671 828-1176, C935R;R936S;Q939W)
# Summary of the method: as §1
# [4] = target: PUM1 PUF domain R3-TFG (Homo sapiens, UniProt Q14671 828-1176, C935T;R936F;Q939G)
# Summary of the method: as §1
# [5] = target: T1, PUM1 PUF domain R6-LYV (Homo sapiens, UniProt Q14671 828-1176, N1043L;Q1047V)
# T1 sequence: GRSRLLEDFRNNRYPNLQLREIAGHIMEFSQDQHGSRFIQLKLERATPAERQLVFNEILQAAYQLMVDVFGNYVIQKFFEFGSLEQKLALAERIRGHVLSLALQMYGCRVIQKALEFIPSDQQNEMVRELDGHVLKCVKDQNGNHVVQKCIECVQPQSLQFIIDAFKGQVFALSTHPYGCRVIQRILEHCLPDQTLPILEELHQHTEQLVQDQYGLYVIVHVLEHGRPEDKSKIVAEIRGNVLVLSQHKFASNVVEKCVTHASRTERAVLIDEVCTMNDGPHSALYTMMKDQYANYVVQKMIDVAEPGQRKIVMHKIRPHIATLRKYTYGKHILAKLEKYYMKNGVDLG
# Summary of the method: as §1
# [6] = target: PUM1 PUF domain R2-AYW (Homo sapiens, UniProt Q14671 828-1176, N899A;Q903W)
# Summary of the method: as §1
# [7] = target: PUM1 PUF domain R3-VSK (Homo sapiens, UniProt Q14671 828-1176, C935V;R936S;Q939K)
# Summary of the method: as §1
# [8] = target: PUM1 PUF domain R3-RTI (Homo sapiens, UniProt Q14671 828-1176, C935R;R936T;Q939I)
# Summary of the method: as §1
# [9] = target: PUM1 PUF domain R5-EAE (Homo sapiens, UniProt Q14671 828-1176, C1007E;R1008A;Q1011E)
# Summary of the method: as §1
# [10] = target: PUM1 PUF domain R5-WHY (Homo sapiens, UniProt Q14671 828-1176, C1007W;R1008H;Q1011Y)
# Summary of the method: as §1
sequence,measurement,setting,value
GGCUAGAACUAGUGGAUCCCCCGGCGCCCGGCGGCUCGAGCCCGGGUAAGUAUAAAUAGUCUGCAUGCCGCCGGGCGCCAUGCCUGCAGGUCGACUCUAGAAAACAUG,binding signal,[1],2.56 log2 enrichment (interaction score)
GGCUAGAACUAGUGGAUCCCCCGGCGCCCGGCGGCUCGAGCCCGGGUAAGUCUAAAUAGUCUGCAUGCCGCCGGGCGCCAUGCCUGCAGGUCGACUCUAGAAAACAUG,binding signal,[1],2.57 log2 enrichment (interaction score)
GGCUAGAACUAGUGGAUCCCCCGGCGCCCGGCGGCUCGAGCCCGGGUAAGUGUUAAUAGUCUGCAUGCCGCCGGGCGCCAUGCCUGCAGGUCGACUCUAGAAAACAUG,binding signal,[2],4.63 log2 enrichment (interaction score)
GGCUAGAACUAGUGGAUCCCCCGGCGCCCGGCGGCUCGAGCCCGGGUAAGUGUCAAUAGUCUGCAUGCCGCCGGGCGCCAUGCCUGCAGGUCGACUCUAGAAAACAUG,binding signal,[2],2.64 log2 enrichment (interaction score)
GGCUAGAACUAGUGGAUCCCCCGGCGCCCGGCGGCUCGAGCCCGGGUAAGUGUAAGUAGUCUGCAUGCCGCCGGGCGCCAUGCCUGCAGGUCGACUCUAGAAAACAUG,binding signal,[3],0.87 log2 enrichment (interaction score)
same,binding signal,[4],2.15 log2 enrichment (interaction score)
GGCUAGAACUAGUGGAUCCCCCGGCGCCCGGCGGCUCGAGCCCGGGUAAGUGUAAAUAGUCUGCAUGCCGCCGGGCGCCAUGCCUGCAGGUCGACUCUAGAAAACAUG,binding signal,[5],2.81 log2 enrichment (interaction score)
GGCUAGAACUAGUGGAUCCCCCGGCGCCCGGCGGCUCGAGCCCGGGUAAGUGUAAAAAGUCUGCAUGCCGCCGGGCGCCAUGCCUGCAGGUCGACUCUAGAAAACAUG,binding signal,[6],3.05 log2 enrichment (interaction score)
GGCUAGAACUAGUGGAUCCCCCGGCGCCCGGCGGCUCGAGCCCGGGUAAGUGUAAUUAGUCUGCAUGCCGCCGGGCGCCAUGCCUGCAGGUCGACUCUAGAAAACAUG,binding signal,[3],3.81 log2 enrichment (interaction score)
same,binding signal,[4],2.64 log2 enrichment (interaction score)
same,binding signal,[7],3.36 log2 enrichment (interaction score)
same,binding signal,[8],3.21 log2 enrichment (interaction score)
GGCUAGAACUAGUGGAUCCCCCGGCGCCCGGCGGCUCGAGCCCGGGUAAGUGUGAAUAGUCUGCAUGCCGCCGGGCGCCAUGCCUGCAGGUCGACUCUAGAAAACAUG,binding signal,[9],3.11 log2 enrichment (interaction score)
same,binding signal,[10],5.78 log2 enrichment (interaction score)
GGCUAGAACUAGUGGAUCCCCCGGCGCCCGGCGGCUCGAGCCCGGGUAAGUGUAACUAGUCUGCAUGCCGCCGGGCGCCAUGCCUGCAGGUCGACUCUAGAAAACAUG,binding signal,[4],0.95 log2 enrichment (interaction score)

# — paper PMC8384837, “Expanding the binding specificity for RNA recognition by a PUF domain”
